# Laboratory results as given in the supplement of paper PMC3545927.
# Some of the results follow. The true hit rate is not given.
# Target: furin, P09958
# Test: furin cleavage Z-score vs untreated control; higher = more cleavage, active = 3.5 or more, inactive = 1 or less, 8 variable residues between constant flanks
# How it was run: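 In 50 mM HEPES pH 7.5 with CaCl2 and NaCl, purified furin was incubated with bead-anchored 8-mer peptide–cDNA fusions at 1:10 enzyme:substrate in 0.01 ml. Incubation times were 7.5, 15 and 30 min. DNA set free by cleavage was adapter-tagged by PCR and sequenced, with read counts taken as abundance. Log counts relative to furin-free reactions, after lowess adjustment and median absolute deviation scaling, form the cleavage Z-score.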
# Sequence of furin, P09958 (P09958 whole entry): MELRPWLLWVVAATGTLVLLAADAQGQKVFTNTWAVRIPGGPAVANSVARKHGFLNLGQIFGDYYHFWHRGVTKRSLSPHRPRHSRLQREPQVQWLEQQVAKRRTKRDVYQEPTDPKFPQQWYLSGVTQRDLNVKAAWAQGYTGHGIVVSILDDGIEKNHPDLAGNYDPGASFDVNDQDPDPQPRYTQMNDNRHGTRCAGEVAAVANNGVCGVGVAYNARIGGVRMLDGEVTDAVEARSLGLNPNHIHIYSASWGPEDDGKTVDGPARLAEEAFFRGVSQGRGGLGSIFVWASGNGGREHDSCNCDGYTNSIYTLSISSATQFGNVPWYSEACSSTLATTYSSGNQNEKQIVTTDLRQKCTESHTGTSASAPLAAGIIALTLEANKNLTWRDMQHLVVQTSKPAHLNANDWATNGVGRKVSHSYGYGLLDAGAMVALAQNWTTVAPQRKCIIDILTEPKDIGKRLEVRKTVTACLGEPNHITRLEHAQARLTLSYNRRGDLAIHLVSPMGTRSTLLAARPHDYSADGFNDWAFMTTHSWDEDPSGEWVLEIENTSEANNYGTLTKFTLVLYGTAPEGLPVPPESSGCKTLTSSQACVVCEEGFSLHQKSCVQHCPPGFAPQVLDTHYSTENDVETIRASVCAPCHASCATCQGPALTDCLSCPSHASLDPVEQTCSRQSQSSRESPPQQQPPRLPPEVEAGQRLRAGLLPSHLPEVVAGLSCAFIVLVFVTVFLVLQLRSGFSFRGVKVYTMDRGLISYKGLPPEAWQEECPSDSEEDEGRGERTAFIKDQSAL
Sequence,furin cleavage Z-score (7.5 min),furin cleavage Z-score (15 min),furin cleavage Z-score (30 min)
CAAETTVRLRAGNASASA [HC927],0.749 (inactive),-0.382 (inactive),0.0108 (inactive)
CARCVRICSKAGNASASA [FS-2899],1.54,-0.229 (inactive),-0.326 (inactive)
CASYPCSAHLAGNASASA [HC2489],0.414 (inactive),-1.17 (inactive),1.74
CATFALWRVSAGNASASA [HC1200],-1.06 (inactive),-0.9 (inactive),-0.368 (inactive)
CAVLCCSMSYAGNASASA [HC2005],0.0781 (inactive),1.47,0.67 (inactive)
CADFVRSITPAGNASASA [FS-1878],-0.721 (inactive),-0.817 (inactive),-2.11 (inactive)
CARRFRSVPRAGNASASA [FS-2369],-0.464 (inactive),0.0993 (inactive),0.454 (inactive)
CARFRRSETPAGNASASA [FS-1854],6.5 (active),5.93 (active),5.18 (active)
CARSRRQDVRAGNASASA [FS-2818],1.35,3.52 (active),2.66
CARFRRAANRAGNASASA [FS-1702],7.75 (active),10.5 (active),7.34 (active)
CARSRRRSGRAGNASASA [FS-3094],1.03,0.486 (inactive),1.5
CARFRRSVPRAGNASASA [FS-2667],8.62 (active),7.98 (active),7.02 (active)
CARFRKAYKPAGNASASA [FS-2926],0.349 (inactive),-0.617 (inactive),-0.661 (inactive)
CARFYRYMGRAGNASASA [FS-2141],0.0635 (inactive),0.964 (inactive),-0.333 (inactive)
CARERRSEEPAGNASASA [FS-1890],-0.884 (inactive),3.45,0.678 (inactive)
CATFHKAEYRAGNASASA [EK4],-1.71 (inactive),-2.3 (inactive),-0.599 (inactive)
CARAAVCTRGAGNASASA [HC751],0.0348 (inactive),-0.103 (inactive),-0.127 (inactive)
CAISWCLWWLAGNASASA [HC580],-1.57 (inactive),-0.298 (inactive),-1.76 (inactive)
CARRIRPTHPAGNASASA [FS-3048],-1.48 (inactive),-0.376 (inactive),-2.07 (inactive)
CAPCTTPCSGAGNASASA [HC1959],-0.283 (inactive),-0.0949 (inactive),0.269 (inactive)
CASPPVPPPRAGNASASA [HC1321],0.641 (inactive),2.74,1.49
CARTRRQDIRAGNASASA [FS-2836],3.19,3.96 (active),4.46 (active)
CARHPRSPPRAGNASASA [FS-2679],2.12,2.59,4.01 (active)

Sequence,furin cleavage Z-score (7.5 min),furin cleavage Z-score (15 min),furin cleavage Z-score (30 min)
CAREERSWFRAGNASASA [FS-2910],1.59,-0.354 (inactive),-1.01 (inactive)
CARFRRLWPCAGNASASA [FS-1705],-0.433 (inactive),-0.574 (inactive),0.464 (inactive)
CARFRRQDIRAGNASASA [FS-2664],2.04,2.56,4.18 (active)
CATVTESDIRAGNASASA [HC1484],-1.23 (inactive),-2.19 (inactive),-1.8 (inactive)
CARFRRQQWKAGNASASA [FS-2416],-0.28 (inactive),-0.542 (inactive),-0.363 (inactive)
CADQMEECSQAGNASASA [HC1822],-1.95 (inactive),0.171 (inactive),0.415 (inactive)
CAVQCCSMSYAGNASASA [HC2022],-0.966 (inactive),0.322 (inactive),0.723 (inactive)
CADLCGSVFLAGNASASA [HC300],-2.25 (inactive),-0.764 (inactive),-0.906 (inactive)
CASDGSWSTVAGNASASA [HC1361],1.87,1.47,0.994 (inactive)
CARWKRNLDFAGNASASA [FS-2199],6.47 (active),7.97 (active),10.7 (active)
CARAKRQKDFAGNASASA [FS-2885],3.42,4.84 (active),4.86 (active)
CARWKRGLDWAGNASASA [FS-3214],7.21 (active),8.26 (active),10.3 (active)
CARWKRPAFTAGNASASA [FS-1806],-0.259 (inactive),0.293 (inactive),-0.665 (inactive)
CARWKRPIDLAGNASASA [FS-3131],-0.222 (inactive),0.7 (inactive),0.99 (inactive)
CALHTPGCVPAGNASASA [HC271],-1.15 (inactive),-0.17 (inactive),0.0406 (inactive)
CAWIWFCLLLAGNASASA [HC1656],-0.725 (inactive),-0.337 (inactive),-0.583 (inactive)
CAMRLRIRRMAGNASASA [FS-1601],10.1 (active),8.78 (active),9.1 (active)
CATQRRGRTGAGNASASA [HC903],-0.796 (inactive),-0.169 (inactive),-0.351 (inactive)
CACWPRHRRVAGNASASA [FS-1314],0.553 (inactive),1.38,2.27
CAMRAFQRRMAGNASASA [FS-276],-1.44 (inactive),-1.21 (inactive),-0.935 (inactive)
CAKWSRHRRMAGNASASA [FS-175],11.5 (active),12.9 (active),11.2 (active)
CASQSRIRRMAGNASASA [FS-504],9.85 (active),9.09 (active),8.46 (active)
CATQSRIRRMAGNASASA [FS-511],5.23 (active),7.4 (active),6.25 (active)
